Test results reported in PubChem BioAssay AID1159580 (chemical genetic matrix, 2015).
The whole screen tested about 5,500 compounds, of which about 2,000 (36%) were called active. Not shown: some 18% with an inconclusive outcome. This is one part of the list. Unmarked numbers belong to inactive results. Rule as the data show it: active = normalized growth mostly below about 0.91 (no sharp cut-off); inconclusive = no clear call, values can overlap the other calls; inactive = mostly above about 0.92.

Assay: chemical genetic growth profiling, strain panel (AID 1159580);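 also: tested at 20 µM; growth read once vehicle control cultures reached saturation at 30 °C; 1 = growth at the plate median or of vehicle wells; lower values mean less growth of the strain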
Details: growth OD

COc1ccc2cc3[n+](cc2c1OC)CCc1cc2c(cc1-3)OCO2
normalized growth (S. cerevisiae deletion strains, locus YNL071W, strain lat1, stronger effect = lower value): 0.991
normalized growth (S. cerevisiae deletion strains, locus YNL128W, strain TEP1, stronger effect = lower value): 0.518 (active)
normalized growth (S. cerevisiae deletion strains, locus YNL153C, strain GIM3, stronger effect = lower value): 0.701 (active)
normalized growth (S. cerevisiae deletion strains, locus YNL183C, strain NPR1, stronger effect = lower value): 0.855
normalized growth (S. cerevisiae deletion strains, locus YNL209W, strain ssb2, stronger effect = lower value): 0.98
normalized growth (S. cerevisiae deletion strains, locus YNL233W, strain BNI4, stronger effect = lower value): 0.593 (active)
normalized growth (S. cerevisiae deletion strains, locus YNL248C, strain rpa49, stronger effect = lower value): 0.975
normalized growth (S. cerevisiae deletion strains, locus YNL250W, strain rad50, stronger effect = lower value): 0.995
normalized growth (S. cerevisiae deletion strains, locus YNL271C, strain bni1, stronger effect = lower value): 0.963
normalized growth (S. cerevisiae deletion strains, locus YNL298W, strain CLA4, stronger effect = lower value): 0.971
normalized growth (S. cerevisiae deletion strains, locus YNL307C, strain MCK1, stronger effect = lower value): 0.561 (active)
normalized growth (S. cerevisiae deletion strains, locus YNL322C, strain KRE1 (second series), stronger effect = lower value): 0.987
normalized growth (S. cerevisiae deletion strains, locus YNL322C, strain KRE1, stronger effect = lower value): 0.496 (active)
normalized growth (S. cerevisiae deletion strains, locus YNR049C, strain mso1, stronger effect = lower value): 0.998
normalized growth (S. cerevisiae deletion strains, locus YNR052C, strain pop2, stronger effect = lower value): 0.671 (active)
normalized growth (S. cerevisiae deletion strains, locus YOL006C, strain TOP1, stronger effect = lower value): 0.405 (active)
normalized growth (S. cerevisiae deletion strains, locus YOL012C, strain htz1): 2.03 [resistant] (active)
normalized growth (S. cerevisiae deletion strains, locus YOL147C, strain pex11, stronger effect = lower value): 0.603 (active)
normalized growth (S. cerevisiae deletion strains, locus YOR001W, strain rrp6, stronger effect = lower value): 0.973
normalized growth (S. cerevisiae deletion strains, locus YOR061W, strain CKA2, stronger effect = lower value): 0.378 (active)
normalized growth (S. cerevisiae deletion strains, locus YOR069W, strain VPS5, stronger effect = lower value): 0.731 (active)
normalized growth (S. cerevisiae deletion strains, locus YOR070C, strain gyp1, stronger effect = lower value): 0.984
normalized growth (S. cerevisiae deletion strains, locus YOR080W, strain dia2, stronger effect = lower value): 0.992
normalized growth (S. cerevisiae deletion strains, locus YOR083W, strain WHI5, stronger effect = lower value): 0.994
normalized growth (S. cerevisiae deletion strains, locus YOR106W, strain vam3, stronger effect = lower value): 1.02
normalized growth (S. cerevisiae deletion strains, locus YOR136W, strain idh2, stronger effect = lower value): 0.748 (active)
normalized growth (S. cerevisiae deletion strains, locus YOR144C, strain elg1, stronger effect = lower value): 0.586 (active)
normalized growth (S. cerevisiae deletion strains, locus YOR184W, strain ser1, stronger effect = lower value): 0.333 (active)
normalized growth (S. cerevisiae deletion strains, locus YOR231W, strain MKK1, stronger effect = lower value): 0.822 (active)
normalized growth (S. cerevisiae deletion strains, locus YOR265W, strain rbl2, stronger effect = lower value): 0.984
normalized growth (S. cerevisiae deletion strains, locus YOR270C, strain vph1, stronger effect = lower value): 0.976
normalized growth (S. cerevisiae deletion strains, locus YOR290C, strain snf2, stronger effect = lower value): 0.96
normalized growth (S. cerevisiae deletion strains, locus YOR316C, strain cot1, stronger effect = lower value): 0.663 (active)
normalized growth (S. cerevisiae deletion strains, locus YPL051W, strain arl3, stronger effect = lower value): 0.994
normalized growth (S. cerevisiae deletion strains, locus YPL055C, strain LGE1, stronger effect = lower value): 0.525 (active)
normalized growth (S. cerevisiae deletion strains, locus YPL078C, strain atp4, stronger effect = lower value): 0.991
normalized growth (S. cerevisiae deletion strains, locus YPL106C, strain sse1, stronger effect = lower value): 0.964
normalized growth (S. cerevisiae deletion strains, locus YPL240C, strain hsp82, stronger effect = lower value): 1.01
normalized growth (S. cerevisiae deletion strains, locus YPL241C, strain CIN2, stronger effect = lower value): 0.558 (active)
normalized growth (S. cerevisiae deletion strains, locus YPL256C, strain CLN2, stronger effect = lower value): 0.786 (active)
normalized growth (S. cerevisiae deletion strains, locus YPR119W, strain clb2, stronger effect = lower value): 0.804 (active)
normalized growth (S. cerevisiae deletion strains, locus YPR141C, strain kar3, stronger effect = lower value): 1.01
normalized growth (S. cerevisiae deletion strains, locus YPR163C, strain tif3, stronger effect = lower value): 0.984
normalized growth (S. cerevisiae deletion strains, locus YPR167C, strain met16, stronger effect = lower value): 0.622 (active)
normalized growth (S. cerevisiae deletion strains, strain wtn01, stronger effect = lower value): 0.305 (active)
normalized growth (S. cerevisiae strains, strain wild type, stronger effect = lower value): 0.408 (active)
